Assay outcomes as filed in PubChem.
KKLEB cytotox – cytotoxicity in KKLEB CF airway cells, primary screen, cytotoxicity control for CF NF-kB inhibitor project, cell-based, uHTS, fluorescence assay plates | KKLEB CF airway cells viability, ATPlite luminescence, overnight; stronger effect = lower value; cells stimulated with P. aeruginosa culture filtrate | activity change (cytotoxicity), % at 5 µM | 0.36% of 360,000 active | AID 602141, 2011;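 active = corrected activity change at or below -50% at 5 µM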
HSP90 refold inh – HSP90 inhibitors, primary screen, cell lysate, luminescence; inhibition, % at 5.6 µM; Rabbit reticulocyte lysate, luciferase refolding luminescence, 3 h; Heat shock protein HSP 90 (rabbit reticulocyte lysate; luciferase refolding); 0.91% of 290,000 active; AID 1789, 2009;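 active = inhibition above the screen-wide mean plus 3 SD, computed separately per campaign, cut at about 16% in these data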;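 note: 0% = DMSO wells and 100% = 60 µM geldanamycin wells; inhibitors lower the luminescence because luciferase stays unfolded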
Mdm2 MdmX PPI – inhibitors of human Mdm2-MdmX association, primary screen, cell-based, luminescence, split luciferase, SaOS-2, uHTS; Protein Mdm4 (Homo sapiens) + E3 ubiquitin-protein ligase Mdm2 (Homo sapiens), …; SaOS-2 split-luciferase Mdm2/MdmX complementation; inhibition, % at 8 µM; 3% of 330,000 active;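 active = inhibition of at least 50% at 8 µM in the primary screen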
LGR2 inh – inhibitors of bursicon-induced LGR2 CRE-luciferase signal, primary screen, cell-based, HEK293, CRE-luciferase reporter, bursicon stimulation; AID 720647, 2013; inhibition, % at 9.99 µM; bursicon-stimulated, 4 h; Drosophila bursicon receptor LGR2 (rickets); 0.35% of 380,000 active;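 active = drop in luminescence signal, shown as inhibition above about 50% in the replicate tests, limit read from the data, passing the limit was not always enough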;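 note: agonist challenge used bursicon conditioned medium at about half maximal strength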
CF NFkB block – inhibitors of PAF-induced NF-kB signaling, primary screen, cell-based, GFP fluorescence, uHTS; KKLEB NF-kB-GFP reporter, GFP fluorescence overnight; inhibition, % at 5 µM; 0.86% of 360,000 active;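 active = at least 50% inhibition at 5 µM, scaled per plate between neutral and stimulator controls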;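 note: PAF is a Pseudomonas aeruginosa culture filtrate used as stimulus; plate controls were PAF-stimulated DMSO wells for no effect and unstimulated DMSO wells for full effect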
Peg3 promoter – Peg3 promoter-driven luciferase inhibitors, primary screen, cell-based, HeLa, luciferase luminescence; HeLa PEG-Prom luciferase reporter, overnight; inhibition, % at 20 µM; 1.7% of 360,000 active;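 active = inhibition of at least 50% at 20 µM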
Mdm2 MdmX conf – Mdm2-MdmX complex disruptors, retested hits, confirmation, luminescence, single concentration. shares compounds with Mdm2 MdmX PPI. Mdm2-MdmX binding, luminescent assay. inhibition, % at 8 µM. 55% of 10,000 active. AID 489028, 2010; in the data active = inhibition above about 40%
FLuc counter – full-length luciferase signal inhibition, confirmation, counter-screen for Mdm2/MdmX interaction inhibitor project, cell-based, single concentration, SaOS-2; AID 504607, 2011; SaOS-2 full-length luciferase counterscreen, luminescence; 77% of 6,200 active; shares compounds with Mdm2 MdmX PPI; inhibition, % at 8 µM;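 active = mean inhibition at 8 µM reaching about 37%, which flags the compound as non-specific, limit read from the data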;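 note: p53-null SaOS-2 cells with luciferase driven by a doxycycline-inducible promoter; compound on cells about two nights before reading with doxycycline added after day one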
* hit, by the source's call. Compounds with a hit are over-represented: about 3.6% of the library has one in this group of screens.

What do the screens show for `Cc1cc(N/N=C/c2ccc(N(C)C)cc2)c2ccccc2n1`?
KKLEB cytotox: 2; HSP90 refold inh: 2; Mdm2 MdmX PPI: 5; LGR2 inh: -44; CF NFkB block: -12; Peg3 promoter: 26

What do the screens show for `COc1cc(/C=C2\CC/C(=C\c3cc(OC)c(O)c(OC)c3)C2=O)cc(OC)c1O`?
KKLEB cytotox: -44; HSP90 refold inh: 6; Mdm2 MdmX PPI: 97*; CF NFkB block: 62*; Peg3 promoter: 105*; Mdm2 MdmX conf: 62*; FLuc counter: 26

How did CC(C)n1c(SCC(=O)Nc2nc3c(s2)CCCC3)nc2c1c(=O)n(C)c(=O)n2C do in these assays?
KKLEB cytotox: -5; HSP90 refold inh: 2; Mdm2 MdmX PPI: 60*; CF NFkB block: 22; Peg3 promoter: 42; Mdm2 MdmX conf: 36; FLuc counter: 40*

How did CC(C)NC(=O)N1CC2(C1)[C@H](c1ccccc1)[C@H](CO)N2Cc1cncnc1 do in these assays?
LGR2 inh: 4

Results for Cn1c(=O)cc(OCCCC(=O)NCc2ccc(F)cc2Cl)c2ccccc21 ?
KKLEB cytotox: 7; HSP90 refold inh: -2; Mdm2 MdmX PPI: 57*; LGR2 inh: 7; CF NFkB block: -28; Peg3 promoter: -13; Mdm2 MdmX conf: 20

Results for COC(=O)c1ccccc1NC(=O)CCCOc1cc(=O)n(C)c2ccccc12 ?
KKLEB cytotox: 0; LGR2 inh: 3; CF NFkB block: -68; Peg3 promoter: -12

What do the screens show for `CC(C)NC(=O)Nc1cccc2c1O[C@@H](CN(C)Cc1ccccc1)[C@@H](C)CN([C@H](C)CO)C2=O`?
LGR2 inh: -3

Results for OCc1ccnc2c(O)cccc12 ?
KKLEB cytotox: 11; HSP90 refold inh: -3; Mdm2 MdmX PPI: 21; CF NFkB block: -41; Peg3 promoter: 13

Results for COc1ccc(-c2cc3ccccc3[nH]2)cc1 ?
KKLEB cytotox: 14; HSP90 refold inh: 12; Mdm2 MdmX PPI: -124; LGR2 inh: -87; CF NFkB block: -15; Peg3 promoter: -295

Results for COc1ccc(-c2c[n+]3c4n2CCCCC4=C(c2ccccc2)C3)cc1 ?
KKLEB cytotox: 17; HSP90 refold inh: 2; Mdm2 MdmX PPI: 67*; CF NFkB block: -7; Peg3 promoter: 41; Mdm2 MdmX conf: 17

Results for Cc1noc(C)c1S(=O)(=O)Nc1ccc2c(c1)C(=O)N([C@H](C)CO)C[C@@H](C)[C@@H](CN(C)C(=O)Nc1ccccc1)OCCCC[C@@H](C)O2 ?
LGR2 inh: 8

How did COc1cccc(-c2cc(-c3cccnc3)nc(N)c2C#N)c1 do in these assays?
KKLEB cytotox: -1; HSP90 refold inh: -6; Mdm2 MdmX PPI: 59*; LGR2 inh: -9; CF NFkB block: 0; Peg3 promoter: 13; Mdm2 MdmX conf: 12
